esBAF inh: blocks esBAF chromatin remodeling in mouse ES cells. Bmi1-luciferase knock-in reporter, 24 h; 100% = twice the neutral-well signal. reporter increase, % at 12.5 µM. 350,000 tested, 2% active; in the data active means activation above about 40%; inconclusive means no clear call, values can overlap the other calls;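 further: a rise in the Bmi1 reporter signal indicates esBAF inhibition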
FXN GAA850 act: activators of GAA850 frataxin (FXN) promoter; HEK293 lucGAA850 FXN promoter luciferase reporter, 24 h; percent of 10 µM SAHA response; activation, % at 6 µM; 360,000 tested, 0.56% active; AID 540364;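 active means activation above the average of all compounds screened plus 3 SD, cutoff fixed separately per campaign, cut at about 7.5% in these data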
C2C12 statin: protects C2C12 myotubes from simvastatin toxicity; ATP luminescence, 48 h; scaled: DMSO 0, geranylgeraniol control 100; rescue of ATP level, % at 7.49 µM; 330,000 tested, 0.78% active;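 active means mean ATP rescue above about 67%, or every replicate alone reaching that limit, limit read from the data, passing the limit was not always enough; inconclusive means no clear call, values can overlap the other calls; inactive means mean under the limit and some replicate under it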;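 further: myotubes were challenged with 10 µM simvastatin during compound exposure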
MITF TRPM1 HTS: increases MITF-driven TRPM1 promoter luciferase signal; SK-MEL-5 TRPM1-promoter luciferase, 24 h; % of positive control, neutral wells = 0; activation, % at 12.5 µM; 300,000 tested, 0.75% active;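 active means mean activation of at least 80% with every replicate also reaching 80%; inconclusive means mean reaches 80% but some replicate falls short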
Wnt act: activators of Wnt/beta-catenin signaling; Wnt/beta-catenin reporter cell assay, activator, plate reader; activation, % at 9.35 µM; 300,000 tested, 1.2% active; in the data active means activation above about 30%, passing the limit was not always enough; inconclusive means no clear call, values can overlap the other calls
Numbers stand for hits. Shown are actives, neighbours in structure and some others; about 3.3% of the full set was active somewhere.

`COc1ccc(S(=O)(=O)Nc2cccc3c2O[C@@H](CN(C)Cc2ccc(Cl)c(Cl)c2)[C@@H](C)CN([C@@H](C)CO)C3=O)cc1` gave esBAF inh inactive.
For O=C(Nc1ccccc1)c1nnn(Cc2ccccc2)c1NC(=O)C(F)(F)F the results were esBAF inh 56, FXN GAA850 act inactive, C2C12 statin inactive and Wnt act inactive.
COc1cccc(NC(=O)c2nnn(CCc3ccccc3)c2N)c1 was read as esBAF inh 77.7, FXN GAA850 act inactive, C2C12 statin inactive, MITF TRPM1 HTS inactive and Wnt act inactive.
For Clc1ccc(C2=NNC(=NCc3ccccc3)SC2)cc1 the results were FXN GAA850 act inactive, MITF TRPM1 HTS inactive and Wnt act inactive.
Screening COc1cc(NC(=O)c2ccccc2)c(OC)cc1Cl returned esBAF inh inactive, FXN GAA850 act inactive, C2C12 statin 130 and MITF TRPM1 HTS inactive.
Cc1ccc(NC(=O)c2nnn(-c3ccc4c(c3)OCCO4)c2N)cc1 was read as esBAF inh 70, FXN GAA850 act inactive, C2C12 statin inactive, MITF TRPM1 HTS 99 and Wnt act inactive.
`CCCC(=O)c1ccc(N2CCC(C)CC2)c(F)c1` gave FXN GAA850 act inactive, MITF TRPM1 HTS inactive and Wnt act 51.7.
CCN(CC)CCN(C(=O)c1ccc2ncsc2c1)c1nc2cc3c(cc2s1)OCO3 was read as esBAF inh 55, FXN GAA850 act inactive, C2C12 statin inactive, MITF TRPM1 HTS inactive and Wnt act inactive.
For CO[C@@H]1CN(C)C(=O)c2ccc(NC(=O)C3CCOCC3)cc2OC[C@@H](C)N(C(=O)c2ccccc2)C[C@H]1C the results were esBAF inh inactive and C2C12 statin inactive.
`O=C1/C(=C/N(C(=O)c2ccco2)c2ccc(Cl)cc2)Sc2ccccc21` gave FXN GAA850 act inactive and MITF TRPM1 HTS inactive.
For COC(=O)C1CCN(C(=O)C2CCC(=O)N(CCc3cccc(F)c3)C2)CC1 (configuration not stated) the results were esBAF inh 52.6, FXN GAA850 act inactive, C2C12 statin inactive, MITF TRPM1 HTS inactive and Wnt act inactive.
For O=c1[nH]cnc2cc(-c3ccccc3)sc12 the results were esBAF inh 42, FXN GAA850 act inactive and C2C12 statin inactive.
Screening O=C(CN1CCCCC1CO)c1ccc(OC(F)F)cc1 (configuration not stated) returned FXN GAA850 act inactive, MITF TRPM1 HTS inactive and Wnt act inactive.
For Cc1n[nH]c(=O)nc1N/N=C/c1ccco1 the results were FXN GAA850 act inactive, MITF TRPM1 HTS inactive and Wnt act 49.
`CC(=O)Nc1cccc(N(C)S(C)(=O)=O)c1` gave esBAF inh inactive, FXN GAA850 act inactive, C2C12 statin inactive, MITF TRPM1 HTS inactive and Wnt act inactive.
Screening CO[C@@H]1CN(C)C(=O)c2cc(NS(C)(=O)=O)ccc2OC[C@H](C)N(C(=O)C2CC2)C[C@H]1C returned esBAF inh inactive and C2C12 statin inactive.
`Cc1cccc2sc(NC(=O)c3ccc(OCC4CCCO4)cc3)nc12` (configuration not stated) gave esBAF inh 59, FXN GAA850 act inactive, C2C12 statin inactive, MITF TRPM1 HTS inactive and Wnt act inactive.
For CO[C@@H]1CN(C)C(=O)c2ccc(NS(C)(=O)=O)cc2OC[C@@H](C)NC[C@H]1C the results were esBAF inh inactive and C2C12 statin inactive.
`COc1cccc(NC(=O)Nc2ccc(Br)cn2)c1` gave esBAF inh 47, FXN GAA850 act inactive, C2C12 statin inactive, MITF TRPM1 HTS 106 and Wnt act inactive.
Screening O=C(CSc1nc2ncccc2[nH]1)NCc1ccccc1 returned esBAF inh inactive, FXN GAA850 act inactive, C2C12 statin inactive and MITF TRPM1 HTS inactive.
Cc1noc(C)c1S(=O)(=O)Nc1ccc2c(c1)CC(=O)N([C@@H](C)CO)C[C@@H](C)[C@H](CN(C)C(=O)Nc1ccc3c(c1)OCO3)O2 was read as esBAF inh inactive and C2C12 statin inactive.
`C[C@@H]1CN([C@@H](C)CO)C(=O)Cc2cc(NC(=O)c3ccncc3)ccc2O[C@H]1CN(C)CC1CCCCC1` gave esBAF inh inactive and C2C12 statin inactive.
C[C@@H]1CN([C@@H](C)CO)C(=O)c2cc(C#CCN(C)C)cnc2O[C@H]1CN(C)C(=O)c1cccnc1 was read as esBAF inh inactive and C2C12 statin inactive.
`Cc1ccc(NC(=O)c2ccc3snnc3c2)cc1` gave FXN GAA850 act inactive, MITF TRPM1 HTS inactive and Wnt act inactive.
`C[C@@H]1CCCCO[C@@H](CN(C)C(=O)NC2CCCCC2)[C@H](C)CN([C@@H](C)CO)C(=O)c2cc(NS(=O)(=O)c3cccs3)ccc2O1` gave esBAF inh inactive and C2C12 statin inactive.
Screening CCOc1ccccc1N1Cc2cc(C)c(C)cc2C1 returned esBAF inh 46, FXN GAA850 act inactive, C2C12 statin inactive and Wnt act inactive.
C[C@@H]1CN([C@@H](C)CO)C(=O)Cc2cc(NC(=O)Nc3ccc(C(F)(F)F)cc3)ccc2O[C@@H]1CN(C)C(=O)NC1CCCCC1 was read as esBAF inh inactive and C2C12 statin inactive.
COc1ccc(S(=O)(=O)N(C)C[C@H]2Oc3cc(C#CC4CC4)ccc3S(=O)(=O)N([C@@H](C)CO)C[C@H]2C)cc1 was read as esBAF inh inactive and C2C12 statin inactive.
`Nc1ccc(N=Nc2ccccc2)cc1[N+](=O)[O-]` gave esBAF inh 62, FXN GAA850 act inactive, C2C12 statin inactive, MITF TRPM1 HTS inactive and Wnt act inactive.
Screening C[C@@H]1CN([C@H](C)CO)C(=O)c2cccc(NC(=O)Nc3ccccc3)c2O[C@H]1CN(C)Cc1ccc(C(=O)Nc2ccccc2N)cc1 returned esBAF inh inactive and C2C12 statin 113.
For C/C(=N\Nc1cccc(C(=O)O)c1)c1ccc(Cl)s1 the results were esBAF inh 73, FXN GAA850 act inactive, C2C12 statin inactive, MITF TRPM1 HTS inactive and Wnt act inactive.
Screening O=C(c1cccnc1)N1C[C@H]2[C@@H](c3ccccc31)[C@@H](CO)N2C(=O)Nc1ccccc1 returned esBAF inh inactive and C2C12 statin inactive.
Cc1cc(C(=O)Nc2nc3ccc(S(C)(=O)=O)cc3s2)c(C)o1 was read as esBAF inh 53, FXN GAA850 act inactive, C2C12 statin inactive, MITF TRPM1 HTS inactive and Wnt act inactive.
`C[C@H](CO)N1C[C@H](C)[C@H](CN(C)Cc2ccc(-c3ccccc3)cc2)Oc2ccc(NC(=O)Cn3cnnn3)cc2CC1=O` gave esBAF inh inactive and C2C12 statin inactive.
For Cc1cc(C(=O)CN2C(=O)C3CC=CCC3C2=O)c(C)n1-c1ccccc1 (configuration not stated) the results were esBAF inh inactive, FXN GAA850 act inactive, C2C12 statin inactive and Wnt act 48.
CCC(=O)N(C)C[C@@H]1Oc2cc(C#CC3CCCC3)ccc2S(=O)(=O)N([C@H](C)CO)C[C@@H]1C was read as esBAF inh inactive and C2C12 statin inactive.
`Cc1ccc(Nc2nc(N)nc(CCl)n2)cc1` gave FXN GAA850 act inactive and Wnt act 39.
O=C(NCCS(=O)(=O)NCCc1ccccc1)c1ccc2c(c1)OCO2 was read as FXN GAA850 act inactive, MITF TRPM1 HTS 108 and Wnt act inactive.
